Hit rate of the full screen: of about 5,500 compounds, about 2,000 (36%) were called active. Inconclusive results (about 18%) are left out. No stated cut-off is given here; in the data, active means normalized growth mostly below about 0.91 (no sharp cut-off); inconclusive means no clear call, values can overlap the other calls; inactive means mostly above about 0.92. The list shows a part of the results.
Assay: chemical genetic growth profiling, strain panel (AID 1159580);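 further: tested at 20 µM; growth read once vehicle control cultures reached saturation at 30 °C; 1 = growth at the plate median or of vehicle wells; lower values mean less growth of the strain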
Settings: S. cerevisiae deletion strains, growth OD

Measured: normalized growth

CCCCc1ccc(N=CNO)c(C)c1
active: locus YDL214C, strain PRR2, active compounds read low 0.427 | locus YDR477W, strain SNF1, active compounds read low 0.463 | locus YER123W, strain YCK3, active compounds read low 0.242 | locus YER133W, strain GLC7, active compounds read low 0.41 | locus YFR019W, strain FAB1, active compounds read low 0.255 | locus YGR040W, strain KSS1, active compounds read low 0.485 | locus YGR052W, strain FMP48, active compounds read low 0.246 | locus YHR030C, strain SLT2, active compounds read low 0.225 | locus YHR079C, strain IRE1, active compounds read low 0.146 | locus YHR082C, strain KSP1, active compounds read low 0.362 | locus YHR205W, strain SCH9, active compounds read low 0.475 | locus YJL095W, strain BCK1, active compounds read low 0.178 | locus YJL157C, strain FAR1, active compounds read low 0.45 | locus YJR066W, strain TOR1 (second series), active compounds read low 0.181 | locus YJR066W, strain TOR1, active compounds read low 0.236 | locus YKL048C, strain ELM1, active compounds read low 0.604 | locus YKL067W, strain YNK1, active compounds read low 0.48 | locus YKL101W, strain HSL1, active compounds read low 0.488 | locus YKL203C, strain TOR2, active compounds read low 0.391 | locus YLR113W, strain HOG1, active compounds read low 0.259 | locus YLR133W, strain CKI1, active compounds read low 0.558 | locus YLR403W, strain SFP1, active compounds read low 0.465 | locus YML070W, strain DAK1, active compounds read low 0.321 | locus YMR205C, strain PFK2 (second series), active compounds read low 0.558 | locus YNL020C, strain ARK1, active compounds read low 0.529 | locus YNL183C, strain NPR1, active compounds read low 0.229 | locus YNL307C, strain MCK1 (second series), active compounds read low 0.452 | locus YOL136C, strain PFK27, active compounds read low 0.358 | locus YOR061W, strain CKA2, active compounds read low 0.528 | locus YOR119C, strain RIO1, active compounds read low 0.332 | locus YOR231W, strain MKK1, active compounds read low 0.281 | locus YPL031C, strain PHO85, active compounds read low 0.444 | locus YPL153C, strain RAD53, active compounds read low 0.369 | locus YPL204W, strain HRR25, active compounds read low 0.418 | locus YPL256C, strain CLN2, active compounds read low 0.267
inactive: locus YAR019C, strain CDC15, active compounds read low 0.985 | locus YBL105C, strain PKC1, active compounds read low 1.01 | locus YBR135W, strain CKS1, active compounds read low 0.983 | locus YBR136W, strain MEC1, active compounds read low 0.976 | locus YBR160W, strain CDC28, active compounds read low 0.996 | locus YDL017W, strain CDC7, active compounds read low 0.997 | locus YDL028C, strain MPS1, active compounds read low 0.974 | locus YDL101C, strain DUN1, active compounds read low 0.914 | locus YDL108W, strain KIN28, active compounds read low 0.974 | locus YDL132W, strain cdc53, active compounds read low 0.977 | locus YDR052C, strain DBF4, active compounds read low 0.995 | locus YDR054C, strain cdc34, active compounds read low 0.967 | locus YDR226W, strain ADK1, active compounds read low 0.986 | locus YFL009W, strain cdc4, active compounds read low 0.986 | locus YFL029C, strain CAK1, active compounds read low 0.977 | locus YFR003C, strain YPI1, active compounds read low 0.99 | locus YFR028C, strain CDC14, active compounds read low 0.967 | locus YGR092W, strain DBF2, active compounds read low 0.575 | locus YIL147C, strain SLN1, active compounds read low 0.985 | locus YJL128C, strain PBS2, active compounds read low 0.982 | locus YJR016C, strain ILV3, active compounds read low 0.996 | locus YKL193C, strain SDS22, active compounds read low 0.978 | locus YMR001C, strain CDC5, active compounds read low 0.982 | locus YMR277W, strain FCP1, active compounds read low 0.977 | locus YNL006W, strain LST8, active compounds read low 1 | locus YNL161W, strain CBK1, active compounds read low 0.992 | locus YNL207W, strain RIO2, active compounds read low 0.968 | locus YNL222W, strain SSU72, active compounds read low 0.985 | locus YOL078W, strain AVO1, active compounds read low 0.948 | locus YOR329C, strain SCD5, active compounds read low 0.993 | locus YPL209C, strain IPL1, active compounds read low 0.993 | locus YPR025C, strain CCL1, active compounds read low 0.993 | locus YPR106W, strain ISR1, active compounds read low 0.989 | locus YPR111W, strain DBF20, active compounds read low 0.995 | strain NNK1, active compounds read low 0.974 | strain TSCII, active compounds read low 0.964

Source: PubChem BioAssay AID1159580 (chemical genetic matrix, 2015)
